# Measurements reported in PubChem BioAssay (NCI).
# The panel holds about 79,000 compounds, 15% with a hit somewhere; the sample as a whole holds those more often. A number with no mark means an inactive call. The source made the active and inactive calls. Cut-off read from the data, not from the text of the source: active = growth inhibition above about 70%; inactive = the rest.
# Columns and labels:
# [1] = NCI Yeast Anticancer Drug Screen. Data for the rad52 strain (AID 147);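 note: 0% = growth of vehicle-treated control cultures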; settings: S. cerevisiae rad52 mutant growth inhibition, stronger effect = higher value
# Procedure, shortened: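 Yeast strain carrying a DNA damage repair alteration was exposed to test compounds. Growth inhibition was measured relative to vehicle-treated controls.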
# [2] = NCI Yeast Anticancer Drug Screen. Data for the wt1 strain (AID 149);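 note: 0% = growth of vehicle-treated wt1 cultures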; settings: S. cerevisiae wt1 strain (SPY 50644) growth inhibition, stronger effect = higher value
# Procedure, shortened: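 Using yeast strain wt1, compound-induced growth inhibition was determined against vehicle-treated cultures.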
# [3] = NCI Yeast Anticancer Drug Screen. Data for the rad50EPP+ strain (AID 151);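 note: 0% = growth of vehicle-treated control cultures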; settings: S. cerevisiae rad50 mutant strain, stronger effect = higher value
# Procedure, shortened: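 Yeast strain carrying rad50 alteration (rad50EPP+) exposed to compounds; growth inhibition measured relative to vehicle-treated controls.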
# [4] = NCI Yeast Anticancer Drug Screen. Data for the mgt1 strain (AID 153); settings: S. cerevisiae mgt1 mutant growth inhibition, stronger effect = higher value
# Procedure, shortened: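 Yeast mgt1 strain (DNA repair/cell-cycle alteration panel) exposed to compounds; growth inhibition measured relative to vehicle-treated controls.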
# [5] = NCI Yeast Anticancer Drug Screen. Data for the rad50 strain (AID 155);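 note: 0% = growth of vehicle-only cultures of the same strain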; settings: S. cerevisiae rad50 strain growth inhibition, stronger effect = higher value
# Procedure, shortened: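 Relative growth inhibition (compound vs vehicle) was measured in yeast with a defined repair-gene alteration.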
# [6] = NCI Yeast Anticancer Drug Screen. Data for the mec2-1 strain (AID 157); settings: S. cerevisiae mec2-1 strain, stronger effect = higher value
# Procedure, shortened: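 mec2-1 yeast strain, carrying an alteration in DNA damage repair or cell cycle control, was exposed to compounds; growth inhibition was measured relative to vehicle-treated controls.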
# [7] = NCI Yeast Anticancer Drug Screen. Data for the rad14 strain (AID 159);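 note: 0% = growth of vehicle-treated control cultures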; settings: S. cerevisiae rad14 strain growth inhibition, stronger effect = higher value
# Procedure, shortened: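 Screen for anticancer potential: a yeast strain altered in DNA damage repair is grown with compound, and reduced growth is quantified against vehicle controls.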
# [8] = NCI Yeast Anticancer Drug Screen. Data for the sgs1 mgt1 strain (AID 161);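 note: 0% = growth of cultures given vehicle only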; settings: S. cerevisiae sgs1 mgt1 strain, stronger effect = higher value
# Procedure, shortened: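 Growth of a repair-deficient yeast mutant was monitored after compound treatment and expressed as inhibition relative to vehicle-treated cultures.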
# [9] = NCI Yeast Anticancer Drug Screen. Data for the CLN2oe strain (AID 163);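 note: 0% = growth of vehicle-only control cultures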; settings: S. cerevisiae CLN2oe strain, stronger effect = higher value
# Procedure, shortened: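 Yeast cells carrying a defined cell-cycle control alteration were exposed to test compounds. Growth inhibition was scored against vehicle-treated control cultures.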
# [10] = NCI Yeast Anticancer Drug Screen. Data for the cln2 rad14 strain (AID 165);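 note: 0% = growth equal to vehicle treated cultures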; settings: S. cerevisiae cln2 rad14 strain, stronger effect = higher value
# Procedure, shortened: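 Yeast carrying cln2 and rad14 alterations (cell cycle control and DNA damage repair) were exposed to compounds. Growth inhibition was measured against vehicle-treated controls.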
# [11] = NCI Yeast Anticancer Drug Screen. Data for the bub3 strain (AID 167); settings: S. cerevisiae bub3 mutant strain, stronger effect = higher value
# Procedure, shortened: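 Screening used yeast with an engineered genetic alteration affecting cell cycle control. Compound-exposed cultures were compared with vehicle cultures, and reduced growth was taken as inhibition.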
# [12] = NCI Yeast Anticancer Drug Screen. Data for the wt2 strain (AID 169);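 note: 0% = growth of vehicle-treated yeast cultures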; settings: S. cerevisiae wt2 strain growth inhibition, stronger effect = higher value
# Procedure, shortened: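 Yeast cells were exposed to test compounds, and growth inhibition was measured relative to vehicle-treated controls.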
# [13] = NCI Yeast Anticancer Drug Screen. Data for the mlh1 strain (AID 171);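 note: 0% = growth of vehicle-treated control cultures of the same strain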; settings: S. cerevisiae mlh1 strain growth inhibition, stronger effect = higher value
# Procedure, shortened: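 Yeast carrying a defined genetic alteration in DNA damage repair or cell cycle control were exposed to test compounds. Growth inhibition was measured relative to vehicle-treated controls.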
# [14] = NCI Yeast Anticancer Drug Screen. Data for the sgs1 strain (AID 173);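 note: 0% = growth of vehicle-only control cultures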; settings: S. cerevisiae sgs1 mutant, stronger effect = higher value
# Procedure, shortened: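 Yeast mutant strains carrying defined defects in DNA damage repair or cell cycle control were exposed to test compounds. Growth inhibition was scored against vehicle-treated controls.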
# [15] = NCI Yeast Anticancer Drug Screen. Data for the mlh1 rad18 strain (AID 175); settings: S. cerevisiae mlh1 rad18 strain growth inhibition, stronger effect = higher value
# Procedure, shortened: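 Growth inhibition of the yeast strain was measured after compound exposure and expressed relative to vehicle-treated controls. The strain carries defined defects in DNA damage repair.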
# [16] = NCI Yeast Anticancer Drug Screen. Data for the rad18 strain (AID 177); settings: S. cerevisiae rad18 mutant growth inhibition, stronger effect = higher value
# Procedure, shortened: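 Yeast carrying a defined DNA damage repair alteration were exposed to compounds. Growth inhibition was expressed relative to vehicle-treated controls.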
# [17] = at 5.0 µM (retest, dose inferred, filed as 0.5)
# [18] = at 50.0 µM (retest, dose inferred, filed as 5.0)
smiles,measurement,setting,value
Cc1cc2cc3cc(C)c(N)cc3nc2cc1N,growth inhibition,[1]; at 1.2 µM,-6%
same,growth inhibition,[1]; at 3.7 µM,-1%
same,growth inhibition,[1]; at 11.0 µM,-7%
same,growth inhibition,[1]; at 33.0 µM,77% (active)
same,growth inhibition,[1]; at 100.0 µM,96% (active)
same,growth inhibition,[2]; at 1.2 µM,-18%
same,growth inhibition,[2]; at 3.7 µM,-8%
same,growth inhibition,[2]; at 11.0 µM,-6%
same,growth inhibition,[2]; at 33.0 µM,56%
same,growth inhibition,[2]; at 100.0 µM,89% (active)
same,growth inhibition,[3]; at 1.2 µM,-10%
same,growth inhibition,[3]; at 3.7 µM,20%
same,growth inhibition,[3]; at 11.0 µM,37%
same,growth inhibition,[3]; at 33.0 µM,71% (active)
same,growth inhibition,[3]; at 100.0 µM,84% (active)
same,growth inhibition,[4]; at 1.2 µM,-61%
same,growth inhibition,[4]; at 3.7 µM,-60%
same,growth inhibition,[4]; at 11.0 µM,-28%
same,growth inhibition,[4]; at 33.0 µM,68%
same,growth inhibition,[4]; at 100.0 µM,94% (active)
same,growth inhibition,[5]; at 1.2 µM,-9%
same,growth inhibition,[5]; at 3.7 µM,-18%
same,growth inhibition,[5]; [17],94% (active)
same,growth inhibition,[5]; at 11.0 µM,27%
same,growth inhibition,[5]; at 33.0 µM,86% (active)
same,growth inhibition,[5]; [18],99% (active)
same,growth inhibition,[5]; at 50.0 µM,81.8% (active)
same,growth inhibition,[5]; at 100.0 µM,96% (active)
same,growth inhibition,[6]; at 1.2 µM,-18%
same,growth inhibition,[6]; at 3.7 µM,-5%
same,growth inhibition,[6]; [17],78% (active)
same,growth inhibition,[6]; at 11.0 µM,13%
same,growth inhibition,[6]; at 33.0 µM,82% (active)
same,growth inhibition,[6]; [18],98% (active)
same,growth inhibition,[6]; at 50.0 µM,75.5% (active)
same,growth inhibition,[6]; at 100.0 µM,97% (active)
same,growth inhibition,[7]; at 1.2 µM,-7%
same,growth inhibition,[7]; at 3.7 µM,-23%
same,growth inhibition,[7]; at 11.0 µM,5%
same,growth inhibition,[7]; at 33.0 µM,70% (active)
same,growth inhibition,[7]; at 100.0 µM,92% (active)
same,growth inhibition,[8]; [17],16%
same,growth inhibition,[8]; [18],98% (active)
same,growth inhibition,[8]; at 50.0 µM,85.2% (active)
same,growth inhibition,[9]; at 1.2 µM,-1%
same,growth inhibition,[9]; at 3.7 µM,8%
same,growth inhibition,[9]; at 11.0 µM,17%
same,growth inhibition,[9]; at 33.0 µM,46%
same,growth inhibition,[9]; at 100.0 µM,83% (active)
same,growth inhibition,[10]; [17],34%
same,growth inhibition,[10]; [18],98% (active)
same,growth inhibition,[10]; at 50.0 µM,46.8%
same,growth inhibition,[11]; at 1.2 µM,-20%
same,growth inhibition,[11]; at 3.7 µM,-5%
same,growth inhibition,[11]; [17],23%
same,growth inhibition,[11]; at 11.0 µM,8%
same,growth inhibition,[11]; at 33.0 µM,69%
same,growth inhibition,[11]; [18],96% (active)
same,growth inhibition,[11]; at 50.0 µM,77.8% (active)
same,growth inhibition,[11]; at 100.0 µM,92% (active)
same,growth inhibition,[12]; at 1.2 µM,-7%
same,growth inhibition,[12]; at 3.7 µM,-12%
same,growth inhibition,[12]; at 11.0 µM,2%
same,growth inhibition,[12]; at 33.0 µM,56%
same,growth inhibition,[12]; at 100.0 µM,94% (active)
same,growth inhibition,[13]; at 1.2 µM,-10%
same,growth inhibition,[13]; at 3.7 µM,3%
same,growth inhibition,[13]; at 11.0 µM,24%
same,growth inhibition,[13]; at 33.0 µM,79% (active)
same,growth inhibition,[13]; at 100.0 µM,95% (active)
same,growth inhibition,[14]; at 1.2 µM,-43%
same,growth inhibition,[14]; at 3.7 µM,-21%
same,growth inhibition,[14]; at 11.0 µM,0%
same,growth inhibition,[14]; at 33.0 µM,66%
same,growth inhibition,[14]; at 100.0 µM,91% (active)
same,growth inhibition,[15]; [17],94% (active)
same,growth inhibition,[15]; [18],99% (active)
same,growth inhibition,[15]; at 50.0 µM,81.8% (active)
same,growth inhibition,[16]; at 1.2 µM,-37%
same,growth inhibition,[16]; at 3.7 µM,-25%
same,growth inhibition,[16]; at 11.0 µM,-11%
same,growth inhibition,[16]; at 33.0 µM,67%
same,growth inhibition,[16]; at 100.0 µM,92% (active)
Cc1ccc2nc(-c3cccc([N+](=O)[O-])c3)oc(=O)c2c1,growth inhibition,[1]; at 1.2 µM,3%
same,growth inhibition,[1]; at 3.7 µM,6%
same,growth inhibition,[1]; at 11.0 µM,1%
same,growth inhibition,[1]; at 33.0 µM,-4%
same,growth inhibition,[1]; at 100.0 µM,-10%
same,growth inhibition,[2]; at 1.2 µM,-7%
same,growth inhibition,[2]; at 3.7 µM,-3%
same,growth inhibition,[2]; at 11.0 µM,-6%
same,growth inhibition,[2]; at 33.0 µM,-15%
same,growth inhibition,[2]; at 100.0 µM,-20%
same,growth inhibition,[3]; at 1.2 µM,-12%
same,growth inhibition,[3]; at 3.7 µM,12%
same,growth inhibition,[3]; at 11.0 µM,18%
same,growth inhibition,[3]; at 33.0 µM,15%
same,growth inhibition,[3]; at 100.0 µM,27%
same,growth inhibition,[4]; at 1.2 µM,-29%
same,growth inhibition,[4]; at 3.7 µM,-25%
same,growth inhibition,[4]; at 11.0 µM,-25%
same,growth inhibition,[4]; at 33.0 µM,-26%
same,growth inhibition,[4]; at 100.0 µM,-18%
same,growth inhibition,[5]; at 1.2 µM,-21%
same,growth inhibition,[5]; at 3.7 µM,-19%
same,growth inhibition,[5]; [17],31%
same,growth inhibition,[5]; at 11.0 µM,-34%
same,growth inhibition,[5]; at 33.0 µM,-31%
same,growth inhibition,[5]; [18],62%
same,growth inhibition,[5]; at 50.0 µM,14.2%
same,growth inhibition,[5]; at 100.0 µM,-30%
same,growth inhibition,[6]; at 1.2 µM,-57%
same,growth inhibition,[6]; at 3.7 µM,-57%
same,growth inhibition,[6]; [17],39%
same,growth inhibition,[6]; at 11.0 µM,-62%
same,growth inhibition,[6]; at 33.0 µM,-53%
same,growth inhibition,[6]; [18],75% (active)
same,growth inhibition,[6]; at 50.0 µM,11.8%
same,growth inhibition,[6]; at 100.0 µM,-70%
same,growth inhibition,[7]; at 1.2 µM,-10%
same,growth inhibition,[7]; at 3.7 µM,-6%
same,growth inhibition,[7]; at 11.0 µM,-4%
same,growth inhibition,[7]; at 33.0 µM,-19%
same,growth inhibition,[7]; at 100.0 µM,-16%
same,growth inhibition,[8]; [17],-14%
same,growth inhibition,[8]; [18],33%
same,growth inhibition,[8]; at 50.0 µM,27.6%
same,growth inhibition,[9]; at 1.2 µM,15%
same,growth inhibition,[9]; at 3.7 µM,22%
same,growth inhibition,[9]; at 11.0 µM,20%
same,growth inhibition,[9]; at 33.0 µM,9%
same,growth inhibition,[9]; at 100.0 µM,8%
same,growth inhibition,[10]; [17],43%
same,growth inhibition,[10]; [18],59%
same,growth inhibition,[10]; at 50.0 µM,13.2%
same,growth inhibition,[11]; at 1.2 µM,-23%
same,growth inhibition,[11]; at 3.7 µM,-23%
same,growth inhibition,[11]; [17],33%
same,growth inhibition,[11]; at 11.0 µM,-24%
same,growth inhibition,[11]; at 33.0 µM,-5%
same,growth inhibition,[11]; [18],75% (active)
same,growth inhibition,[11]; at 50.0 µM,53.7%
same,growth inhibition,[11]; at 100.0 µM,-36%
same,growth inhibition,[12]; at 1.2 µM,-22%
same,growth inhibition,[12]; at 3.7 µM,-19%
same,growth inhibition,[12]; at 11.0 µM,-26%
same,growth inhibition,[12]; at 33.0 µM,-32%
same,growth inhibition,[12]; at 100.0 µM,-24%
same,growth inhibition,[13]; at 1.2 µM,-6%
same,growth inhibition,[13]; at 3.7 µM,-2%
same,growth inhibition,[13]; at 11.0 µM,-17%
same,growth inhibition,[13]; at 33.0 µM,-17%
same,growth inhibition,[13]; at 100.0 µM,-14%
same,growth inhibition,[14]; at 1.2 µM,-20%
same,growth inhibition,[14]; at 3.7 µM,-16%
same,growth inhibition,[14]; at 11.0 µM,-19%
same,growth inhibition,[14]; at 33.0 µM,-18%
same,growth inhibition,[14]; at 100.0 µM,-11%
same,growth inhibition,[15]; [17],34%
same,growth inhibition,[15]; [18],67%
same,growth inhibition,[15]; at 50.0 µM,14.7%
same,growth inhibition,[16]; at 1.2 µM,-14%
same,growth inhibition,[16]; at 3.7 µM,-4%
same,growth inhibition,[16]; at 11.0 µM,-19%
same,growth inhibition,[16]; at 33.0 µM,-28%
same,growth inhibition,[16]; at 100.0 µM,-42%
